# Test results: the supplement of paper PMC9950053
# Where a name gives a salt, the structure may show the parent alone.
# System: Danio rerio larvae (5 dpf)
# Assay: startle (activity period 16 minus period 15, 20-s interval sound) minus DMSO control (percentage points); higher = stronger startle response than DMSO larvae
# Conditions: 10 µM; exposure time: 3 h pre-incubation + 3 h imaging
# Method: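 Wild-type 5 dpf zebrafish larvae (n=48 per drug, 96-well plates, 28.5 °C) were exposed to Tocris FDA-approved library compounds at 10 µM (0.1% DMSO) for 3 h before and 3 h during imaging. Images were taken every 6 s during visual (moving coloured lines) and acoustic stimuli, and larvae were tracked with the DeepLabCut-based Z-LaP Tracker. Each behavioural measure is the treated-group mean minus the DMSO vehicle control mean (n=844), in percentage points. This mapping covers compounds with 4-character plate codes.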
row,SMILES,startle
1,Cc1nc(Nc2ncc(C(=O)Nc3c(C)cccc3Cl)s2)cc(N2CCN(CCO)CC2)n1 [Dasatinib],-0.00442
2,CCOC(=O)c1ncn2c1CN(C)C(=O)c1cc(F)ccc1-2 [Flumazenil],-0.637
3,NS(=O)(=O)Cc1noc2ccccc12 [Zonisamide],5.14
4,CC(=O)NC[C@H]1CN(c2ccc(N3CCOCC3)c(F)c2)C(=O)O1 [Linezolid],2.73
5,CC(CCc1ccc(O)cc1)NCCc1ccc(O)c(O)c1 (stereo not given) [Dobutamine hydrochloride],-0.893
6,CN1CC(=O)N2[C@H](c3ccc4c(c3)OCO4)c3[nH]c4ccccc4c3C[C@@H]2C1=O [Tadalafil],8.43
7,C[C@H]1C[C@@H]2[C@H]([C@@H](O)C[C@@]3(C)[C@H]2CC[C@]3(O)C(=O)CO)[C@@]2(C)C=CC(=O)C=C12 [Methylprednisolone],0.408
8,O=C(O[C@@H]1C[C@@H]2C[C@H]3C[C@H](C1)N2CC3=O)c1c[nH]c2ccccc12 [Dolasetron mesylate],0.504
9,Cc1cccc(C)c1OCC(C)N (stereo not given) [Mexiletine hydrochloride],0.959
10,COC(=O)C1=C(C)NC(C)=C(C(=O)OC(C)C)C1c1cccc2nonc12 (stereo not given) [Isradipine],-8.8
11,CCCCC1=NC2(CCCC2)C(=O)N1Cc1ccc(-c2ccccc2-c2nnn[nH]2)cc1 [Irbesartan],3.4
12,Cc1ccc(NC(=O)c2ccc(CN3CCN(C)CC3)cc2)cc1Nc1nccc(-c2cccnc2)n1 [Imatinib mesylate],5.71
13,CCCCCOC(=O)Nc1nc(=O)n([C@@H]2O[C@H](C)[C@@H](O)[C@H]2O)cc1F [Capecitabine],1.06
14,CCOc1nc2cccc(C(=O)O)c2n1Cc1ccc(-c2ccccc2-c2noc(=O)[nH]2)cc1 [Azilsartan],3.25
15,Cc1cc(C2CCCCC2)n(O)c(=O)c1 [Ciclopirox],-8.19
16,CCN(Cc1ccncc1)C(=O)C(CO)c1ccccc1 (stereo not given) [Tropicamide],-6.79
17,CC(=O)O[C@H]1C(=O)[C@@]2(C)[C@H]([C@H](OC(=O)c3ccccc3)[C@]3(O)C[C@H](OC(=O)[C@H](O)[C@@H](NC(=O)c4ccccc4)c4ccccc4)C(C)=C1C3(C)C)[C@]1(OC(C)=O)CO[C@@H]1C[C@@H]2O [Taxol],1.37
18,C[C@H](Cc1cc2c(c(C(N)=O)c1)N(CCCO)CC2)NCCOc1ccccc1OCC(F)(F)F [Silodosin],2.61
19,COc1ccc(Cl)cc1C(=O)NCCc1ccc(S(=O)(=O)NC(=O)NC2CCCCC2)cc1 [Glibenclamide],8.34
20,CN1CC[C@@H](NC(=O)Nc2ccc(C#N)cc2)C[C@@H]1c1nc2ccccc2[nH]1,-4.15

row,SMILES,startle
1,CC(C)C(=O)Nc1ccc([N+](=O)[O-])c(C(F)(F)F)c1 [Flutamide],-5.6
2,COc1ccccc1OCCNCC(O)COc1cccc2[nH]c3ccccc3c12 (stereo not given) [Carvedilol],3.72
3,Cc1ccc(N(CC2=NCCN2)c2cccc(O)c2)cc1 [Phentolamine Mesylate],-2.8
4,CC(c1cc2ccccc2s1)N(O)C(N)=O (stereo not given) [Zileuton],-0.862
5,CC(C)N(CCCCOCC(=O)NS(C)(=O)=O)c1cnc(-c2ccccc2)c(-c2ccccc2)n1 [Selexipag],1.3
6,COc1ccc(-c2ccc3cc(C(=O)O)ccc3c2)cc1C12CC3CC(CC(C3)C1)C2 [Adapalene],-0.788
7,Cc1nc(-c2ccc(OCC(C)C)c(C#N)c2)sc1C(=O)O [Febuxostat],3.79
8,COCCCOc1cc(C[C@@H](C[C@H](N)[C@@H](O)C[C@H](C(=O)NCC(C)(C)C(N)=O)C(C)C)C(C)C)ccc1OC [Aliskiren hemifumarate],0.496
9,COc1c(C)c2c(c(O)c1C/C=C(\C)CCC(=O)OCCN1CCOCC1)C(=O)OC2 [Mycophenolate mofetil],3.22
10,CN1CC2c3ccccc3Oc3ccc(Cl)cc3C2C1 (stereo not given) [Asenapine maleate],-6.16
11,COc1cc2nc(N3CCN(C(=O)c4ccco4)CC3)nc(N)c2cc1OC [Prazosin hydrochloride],4.64
12,CC1CNc2c(cccc2S(=O)(=O)N[C@@H](CCCNC(=N)N)C(=O)N2CC[C@@H](C)C[C@@H]2C(=O)O)C1 (stereo not given in full) [Argatroban],2.82
13,Cc1cn([C@H]2C=C[C@@H](CO)O2)c(=O)[nH]c1=O [Stavudine],0.235
14,CC1(C)O[C@@H]2[C@@H](CO[C@@]3(COS(N)(=O)=O)OC(C)(C)O[C@@H]23)O1 [Topiramate],-0.863
15,O=C1CCc2cc(OCCCCc3nnnn3C3CCCCC3)ccc2N1 [Cilostazol],1.37
16,CCCCC(=O)N(Cc1ccc(-c2ccccc2-c2nnn[nH]2)cc1)[C@H](C(=O)O)C(C)C [Valsartan],0.232
17,CCOc1cc(CC(=O)N[C@@H](CC(C)C)c2ccccc2N2CCCCC2)ccc1C(=O)O [Repaglinide],-4.11
18,O=C(O)CCCc1ccccc1 [Sodium 4-Phenylbutyrate],-5.61
19,CN(C)CC/C=C1/c2ccccc2COc2ccc(CC(=O)O)cc21 [Olopatadine hydrochloride],1.07
20,Clc1ccccc1C(c1ccccc1)(c1ccccc1)n1ccnc1 [Clotrimazole],4.43
